Assay results: PubChem BioAssay (NCATS)
Records with an inconclusive call do not appear. A number with no mark means an inactive call. Active and inactive are the calls of the source. Calls follow the shape of the dose curve; as a rule, active = well fitted curve in the direction sought with a large enough effect; inconclusive = small, poorly fitted or top-dose-only effect, or another doubt; inactive = no such curve, though single readings can be large; an effect the other way counts as inactive or inconclusive.

Key:
[1] = tested on: Tov-21-G; assay: Primary qHTS to identify gynecologic anti-cancer compounds using libraries of approved drugs and bioactive compounds (AID 1345084); conditions: Gynecologic cancer cell panel viability, ATPlite luminescence, 48 h; series mostly up to 57.5 µM; also: nearly all actives have a fitted effect of over 55% in size
Summary of the method: (§1)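 Cells, 1,000 per well, were allowed to settle for 16 h at 37 C before compound addition. Five concentrations were tested for 48 h, and viability was read by ATPlite luminescence after 15 min at room temperature.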

[2] = tested on: Tov112D; assay: as above; conditions: Gynecologic cancer cell panel viability, ATPlite luminescence, 48 h; series mostly up to 57.5 µM
Summary of the method: as §1

[3] = qHTS assay to identify inhibitors of the type 1 interferon - major histocompatibility complex class I in skeletal muscle: Counter screen cell viability and HiBit confirmation (AID 1347412); conditions: iHSKM muscle cells + IFN-b, HiBiT or CellTiter-Glo, 24 h; also: nearly all actives have a fitted effect of over 60% in size
Summary of the method: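 HLA-B*08:01–HiBiT knock-in immortalized human myoblasts (C25cl48) stimulated with 4.0 ng/ml human IFN-beta and dosed with compound in a 12-point 1:3 titration (top final 46 uM). After 24 hrs at 37 C, HiBiT lytic luminescence or CellTiter Glo ATP read out.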

[4] = Drug repurposing screens with cells derived from glioblastoma tumor samples (AID 1345199); conditions: GBM patient neurospheres viability, ATP luminescence, 48 h; also: nearly all actives have a fitted effect of over 40% in size
Summary of the method: (§2)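 Four patient lines of CD133+ GBM neurospheres were screened at several concentrations; hits were retested in those lines plus three slower-growing GBM lines, using 48-hour treatment and ATP-based viability.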

[5] = tested on: astro; assay: as above; conditions: viability, ATP luminescence, 48 h; series mostly up to 45.9 µM
Summary of the method: as §2

[6] = at 45.9 µM (top of the series), tumour line B
[7] = at 45.9 µM (top of the series), tumour line D
[8] = at 46 µM (top of the series), tumour line A
[9] = at 46.1 µM (top of the series), tumour line C
[10] = at 20 µM (top of the series), tumour line C
[11] = at 21.2 µM (top of the series), tumour line B
[12] = at 21.2 µM (top of the series), tumour line D
% is scaled to controls: 0 for no effect and ±100 for the full control effect; potency is read from the fitted curve at half-maximal effect.

**Q.** Which Potency [1] does the source give for `COC1CCCC/C(C)=C/C2C=C(C)C(C)C3C(CC(C)C)NC(=O)C23C(=O)C1` (stereo not drawn) here?
**A.** inactive

**Q.** And the Potency [2]?
**A.** inactive

**Q.** For `O=C(O)C[C@H](O)C[C@H](O)/C=C/c1c(C2CC2)nc2ccccc2c1-c1ccc(F)cc1`, which Potency [2] is on record?
**A.** 11.2 µM (active)

**Q.** Which Potency [2] does the source give for `CNC(=O)c1ccc(Nc2ncc(C(F)(F)F)c(NCc3nccnc3N(C)S(C)(=O)=O)n2)cc1` here?
**A.** 22.4 µM (active)

**Q.** And the Potency ([3]; HiBiT)?
**A.** 3.52 µM (active)

**Q.** What about the activity change, negative = inhibition ([3]; Viability, at 45.9 µM (top of the series)) of the same compound?
**A.** -7.39%

**Q.** Which Potency [1] does the source give for `Cc1cc(C)c(S(=O)(=O)N(Cc2ccc(-c3cccc(S(C)(=O)=O)c3)cc2)Cc2ccc(C(F)(F)F)o2)c(C)c1` here?
**A.** inactive

**Q.** And the Potency [2]?
**A.** inactive

**Q.** What does the source list for `C=C1CCC2C(C)(C)CC(=O)CC2(C)C1CCC(C)CCOC(C)=O` (stereo not drawn)?
**A.** Potency [1]: inactive; Potency [2]: inactive

**Q.** For `O=C(O)c1cnn(-c2nc3cc(OC(F)(F)F)c(Cl)cc3[nH]2)c1`, which Potency [1] is on record?
**A.** inactive

**Q.** And the Potency [2]?
**A.** inactive

**Q.** With `CNC(=O)O[C@H]1COc2ccc(N3CCN(C4COC4)CC3)cc2[C@@H]1NC(=O)c1ccc(F)cc1` as the compound, how does the Potency [1] read?
**A.** inactive

**Q.** And the Potency [2]?
**A.** inactive

**Q.** With `CC(=O)O[C@]1(C(C)=O)CC[C@H]2[C@@H]3CCC4=CC(=O)CC[C@]4(C)[C@@]3(F)[C@@H](O)C[C@@]21C` as the compound, how does the activity, negative = cell killing [4, 6] read?
**A.** -7.13%

**Q.** What about the activity, negative = cell killing [4, 7] of the same compound?
**A.** -7.73%

**Q.** And the activity, negative = cell killing [4, 8]?
**A.** 6.04%

**Q.** What about the activity, negative = cell killing [4, 9] of the same compound?
**A.** 8.8%

**Q.** With `CC(=O)Oc1cc(C)c(OC(C)=O)c2ccccc12` as the compound, how does the activity, negative = cell killing [4, 6] read?
**A.** -16.5%

**Q.** And the activity, negative = cell killing [4, 9]?
**A.** 0.711%

**Q.** With `CC1(C)S[C@@H]2[C@H](NC(=O)Cc3ccccc3)C(=O)N2[C@H]1C(=O)O` as the compound, how does the activity, negative = cell killing [4, 6] read?
**A.** -9.27%

**Q.** And the activity, negative = cell killing [4, 7]?
**A.** -18.5%

**Q.** What about the activity, negative = cell killing [4, 8] of the same compound?
**A.** -18.5%

**Q.** And the activity, negative = cell killing [4, 9]?
**A.** -5.88%

**Q.** And the Potency [5]?
**A.** inactive

**Q.** For `CC[N+](CC)(CC)CCC(O)(c1ccccc1)C1CCCCC1` (stereo not drawn), which activity, negative = cell killing [4, 10] is on record?
**A.** 3.9%

**Q.** What about the activity, negative = cell killing [4, 11] of the same compound?
**A.** -4.74%

**Q.** What about the activity, negative = cell killing [4, 12] of the same compound?
**A.** 0.449%

**Q.** With `CC1=C(/C=C/C(C)=C/C=C/C(C)=C/CO)C(C)(C)CCC1` as the compound, how does the activity, negative = cell killing [4, 6] read?
**A.** -16.9%

**Q.** What about the activity, negative = cell killing [4, 7] of the same compound?
**A.** -16.1%

**Q.** And the Potency ([4]; tumour line A)?
**A.** 31.6 µM (active)

**Q.** What does the source list for `CN1CCC(CN2c3ccccc3Sc3ccccc32)C1` (stereo not drawn)?
**A.** activity, negative = cell killing [4, 9]: 0.543%; Potency ([4]; tumour line A): 7.08 µM (active); Potency ([4]; tumour line B): 35.5 µM (active); Potency ([4]; tumour line D): 17.8 µM (active)

**Q.** Which results are given for `CCc1ccc2c(c1)N(CC(C)CN(C)C)c1ccccc1S2` (stereo not drawn)?
**A.** activity, negative = cell killing [4, 9]: 11.1%; Potency ([4]; tumour line A): 4.47 µM (active); Potency ([4]; tumour line B): 25.1 µM (active)

**Q.** For `CO[C@H]1C=CO[C@@]2(C)Oc3c(C)c(O)c4c(O)c(c5c(c4c3C2=O)=NC2(CCN(CC(C)C)CC2)N=5)NC(=O)/C(C)=C\C=C/[C@H](C)[C@H](O)[C@@H](C)[C@@H](O)[C@@H](C)[C@H](OC(C)=O)[C@@H]1C`, which activity, negative = cell killing [4, 6] is on record?
**A.** -14.2%

**Q.** What about the activity, negative = cell killing [4, 9] of the same compound?
**A.** 33.4%

**Q.** What about the Potency ([4]; tumour line A) of the same compound?
**A.** 10 µM (active)

**Q.** With `CN(C)CCCN1c2ccccc2C(C)(C)c2ccccc21` as the compound, how does the activity, negative = cell killing [4, 9] read?
**A.** 1.86%

**Q.** What about the Potency ([4]; tumour line A) of the same compound?
**A.** 14.1 µM (active)

**Q.** Which activity, negative = cell killing [4, 6] does the source give for `CN1C(=O)CN2CCc3ccccc3C2c2cc(Cl)ccc21` (stereo not drawn) here?
**A.** -19.8%

**Q.** What about the activity, negative = cell killing [4, 7] of the same compound?
**A.** -13.4%

**Q.** And the activity, negative = cell killing [4, 8]?
**A.** -22.5%

**Q.** What about the activity, negative = cell killing [4, 9] of the same compound?
**A.** -33.9%

**Q.** What about the Potency [5] of the same compound?
**A.** inactive

**Q.** What does the source list for `O=S(=O)(O)O`?
**A.** activity, negative = cell killing [4, 6]: 3.03%; activity, negative = cell killing [4, 7]: -20.1%; activity, negative = cell killing [4, 8]: -0.209%; activity, negative = cell killing [4, 9]: -1.26%

**Q.** What does the source list for `COCC(=O)Nc1cc(Sc2ccccc2)ccc1N=C(NC(=O)OC)NC(=O)OC`?
**A.** activity, negative = cell killing [4, 9]: -20.6%; Potency ([4]; tumour line A): 6.31 µM (active)

**Q.** What does the source list for `OCCO[C@@H]1[C@@H](O)[C@H](O)[C@@H](CO)O[C@@H]1O`?
**A.** activity, negative = cell killing [4, 6]: -12.3%; activity, negative = cell killing [4, 7]: -11.5%; activity, negative = cell killing [4, 8]: -14.9%; activity, negative = cell killing [4, 9]: -19.4%; Potency [5]: inactive

**Q.** What does the source list for `C=CCSSSCC=C`?
**A.** activity, negative = cell killing [4, 6]: -7.75%; activity, negative = cell killing [4, 7]: -21.3%; activity, negative = cell killing [4, 8]: -14.2%; activity, negative = cell killing [4, 9]: -8.17%; Potency [5]: inactive

**Q.** Which activity, negative = cell killing [4, 10] does the source give for `CCOC(=O)O[C@]1(C(=O)COC(=O)CC)CC[C@H]2[C@@H]3CCC4=CC(=O)C=C[C@]4(C)[C@H]3[C@@H](O)C[C@@]21C` here?
**A.** 2.55%

**Q.** What about the activity, negative = cell killing [4, 11] of the same compound?
**A.** -5.02%

**Q.** What about the activity, negative = cell killing [4, 12] of the same compound?
**A.** -9.53%

**Q.** What about the activity, negative = cell killing ([4]; at 21.3 µM (top of the series), tumour line A) of the same compound?
**A.** -19.6%
